# IL-1B inflam inh – inhibitors of inflammasome signaling (IL-1 beta secretion); activity change, % at 57.5 µM; THP-1 LPS/ATP IL-1B secretion, AlphaLISA, 16 h; active compounds read low; 4.7% of 360,000 active; AID 743279; in the data active = activity change below about -50%; inconclusive = mostly about -30% to -49%
#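 THP-1 cells pretreated 1 hr with compounds (up to 57.5 uM final), then stimulated with LPS (250 ng/mL final) plus ATP (1.25 mM final); secreted IL-1B measured by AlphaLISA after 16 hr, decreased signal indicating inhibition.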
# VP16 counter – inhibits Gal4-VP16 luciferase reporter, ROR gamma counter-screen; 3.5% of 310,000 active; Potency, µM (titrated, usually from 53.6 µM), for the others: top-dose activity, negative = inhibition, hits mostly inhibitors; AID 2546; Drosophila S2 Gal4-VP16 UAS-luciferase, luminescence, 20 h;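 also: Gal4-VP16 expression switched on by copper sulfate through the metallothionein promoter; potency is read from the fitted curve at half-maximal effect; nearly all actives have a fitted effect of over 50% in size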
# TDP1 cell noCPT – qHTS for Inhibitors of human tyrosyl-DNA phosphodiesterase 1 (TDP1): qHTS in cells in absence of CPT | AID 686978, 2013 | 15% of 420,000 active | Potency, µM (top dose mostly 46.2 µM), inactives show at the top dose activity change, negative = growth inhibition, actives largely listed as inhibitors | DT40 Tdp1-/- hTDP1 cells, no CPT, ATP luminescence, 48 h; also: potency is read from the fitted curve at half-maximal effect; nearly all actives have a fitted effect of over 55% in size
#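 No-CPT arm: Tdp1-/-;hTDP1 DT40 cells (400/well) plus compounds, incubated ≥48 hr at 37 °C. Readout CellTiter-Glo luminescence.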
# RORgamma inh – inhibitors of mouse ROR gamma transcriptional activity. AID 2551. Drosophila S2 Gal4-RORgamma UAS-luciferase reporter, 20 h. Potency, µM (titrated, usually from 53.6 µM), for inactives: at the highest dose activity change, negative = inhibition, usual class: inhibitors. P51450. 5.4% of 310,000 active; also: potency is read from the fitted curve at half-maximal effect; nearly all actives have a fitted effect of over 60% in size
# Target sequence (P51450 whole entry, looked up, the tested form may be a part): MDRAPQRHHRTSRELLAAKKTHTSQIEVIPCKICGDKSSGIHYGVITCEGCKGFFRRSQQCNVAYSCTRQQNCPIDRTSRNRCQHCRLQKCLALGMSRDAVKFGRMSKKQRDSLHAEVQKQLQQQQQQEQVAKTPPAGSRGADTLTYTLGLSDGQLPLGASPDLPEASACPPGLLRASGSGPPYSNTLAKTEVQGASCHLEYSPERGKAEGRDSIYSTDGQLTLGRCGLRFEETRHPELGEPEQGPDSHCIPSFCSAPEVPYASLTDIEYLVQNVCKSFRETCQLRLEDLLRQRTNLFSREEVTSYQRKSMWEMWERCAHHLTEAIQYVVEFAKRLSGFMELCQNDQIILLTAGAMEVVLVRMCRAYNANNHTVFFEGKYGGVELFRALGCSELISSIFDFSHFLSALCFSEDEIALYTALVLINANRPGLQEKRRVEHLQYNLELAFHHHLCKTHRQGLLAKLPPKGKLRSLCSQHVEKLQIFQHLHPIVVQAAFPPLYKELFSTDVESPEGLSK
#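 Luciferase reporter read in Schneider cells carrying Gal4-RORγ (mouse) and UAS-Photinus luciferase; cells given compound 1 h before 700 uM copper sulfate induction, then incubated 20 h at ambient temperature.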
# LDHA block – blocks human lactate dehydrogenase A. P00338. purified LDHA, NADH/diaphorase-resazurin fluorescence; active compounds read low. activity change, % (values are at about 110 or 230 µM). 0.15% of 480,000 active; in the data active = activity change below about -30%; inconclusive = mostly about -25% to -30%;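 also: plate controls were DMSO wells for no effect and wells without enzyme for full effect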
#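 Human LDH5 at 2 nM final in Tris HCl pH 7.4 with 0.06 mM NADH and 0.2 mM pyruvate, reacted 5 minutes at room temperature. Remaining NADH coupled via diaphorase/resazurin; resorufin fluorescence read at 0 and 20 minutes, normalized to enzyme-free and DMSO wells.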
# DT40 TDP1 CPT – DT40-hTDP1 cell growth loss with CPT; Potency, µM (doses to about 46.2 µM), for inactives: top-dose activity change, negative = growth inhibition, usual class: inhibitors; chicken DT40 Tdp1-/-;hTDP1 cells + 20 nM CPT, ATP luminescence, 48 h; 12% of 420,000 active; also: potency is read from the fitted curve at half-maximal effect; nearly all actives have a fitted effect of over 55% in size
#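 Chicken DT40 Tdp1-/- cells complemented with human TDP1, 400 cells/well, exposed to compounds plus 20 nM camptothecin for at least 48 h at 37 C; viability read as ATP content by CellTiter-Glo luminescence.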
# * marks the source's active call; other numbers are inactive results; ? = inconclusive; · = no result shown. Most compounds without a hit are left out; they make up all but 18% or so of the library. Unless noted, calls follow the shape of the dose curve; as a rule, active = well fitted curve in the direction sought with a large enough effect; inconclusive = small, poorly fitted or top-dose-only effect, or another doubt; inactive = no such curve, though single readings can be large; an effect the other way counts as inactive or inconclusive. Unless noted, % is scaled to controls: 0 for no effect and ±100 for the full control effect.
SMILES,IL-1B inflam inh,VP16 counter,TDP1 cell noCPT,RORgamma inh,LDHA block,DT40 TDP1 CPT
Cc1ccc(-c2cc(-c3ccc(C)cc3)[nH]n2)cc1,·,·,·,·,-4,·
Cc1ccc(-c2c(C(=O)N/N=C/c3ccoc3)nnn2-c2nonc2N)cc1,-15,?,1%,11µM*,-6,-9%
Cc1ccc(S(=O)(=O)/C=C/CS(=O)(=O)c2ccc(C)cc2)cc1,·,·,·,·,2,·
CCOc1ccc(-c2c(C(=O)N/N=C/c3ccc(C)cc3)nnn2-c2nonc2N)cc1,10,-10%,?,-33%,-5,1.6µM*
CC(C)NC(=O)CN(C)CC(=O)NC(=O)NCCC1=CCCCC1,·,·,·,·,-3,·
O=S(=O)(c1ccccc1)N1CCC2(CCCN(c3cccc(-c4ccccc4)c3)C2)CC1,·,4%,-29%,-3%,·,5%
O=C(CCl)Nc1ccccc1C(=O)NCc1ccccc1,-83*,0%,?,-38%,-3,23µM*
Cc1ccc(N2C(=O)CC(SCC(=O)Nc3ccc(S(N)(=O)=O)cc3)C2=O)cc1 (stereo not drawn),-6,?,?,?,-10,?
CC(C)CC(=O)NCCC1=CCCCC1,·,·,·,·,-1,·
CCOc1ccc2nc(N3CCCC(C(=O)NCCCN4CCOCC4)C3)sc2c1 (stereo not drawn),-27,0%,?,29%,0,?
CCOC(=O)c1ccc(N=Nc2c(C)[nH]n(-c3ccccc3)c2=O)cc1,24,-14%,?,23%,-10,-2%
CCCOc1ccc(C[N+](C)(C)C)cc1C[N+](C)(C)C,·,·,·,·,-1,·
NC(=S)n1[nH]c(-c2ccc([N+](=O)[O-])cc2)c(N=Nc2ccc(O)cc2)c1=O,5,-4%,?,1%,-2,?
CCc1ccc(S(=O)(=O)N2CCN(C(=O)Nc3ccccc3Br)CC2)cc1,·,·,·,·,-5,·
CCCc1nn(C)c2c(=O)[nH]c(-c3cc(S(=O)(=O)Nc4ccccc4)ccc3OCC)nc12,·,·,·,·,-1,·
O=C(COC(=O)/C=C/c1cccc(Br)c1)Nc1cccc(S(=O)(=O)NC2=NCCC2)c1,-16,·,4.1µM*,·,-2,-14%
Cc1ccc(NC(=O)COC(=O)c2nn(-c3ccc(Cl)cc3)cc2O)cc1,-1,·,?,·,3,-22%
CC(C)(C)CNC(=O)C1(C)CCN1C(=O)Cc1ccc(C(C)(C)C)cc1 (stereo not drawn),-1,·,?,·,6,?
Cc1cccc(-n2cc[nH]c2=S)c1,0,?,-27%,7.9µM*,0,-1%
CC(NC(=O)c1ccc(-c2ccccc2)cc1)C(c1ccccc1)N1CCOCC1 (stereo not drawn),0,·,13µM*,·,-1,?
CN(C)S(=O)(=O)c1cccc(NC(=S)Nc2cccc3cnccc23)c1,39,?,13µM*,?,31,16µM*
CC(NC(=S)NNC(=O)c1ccco1)c1ccccc1 (stereo not drawn),·,·,·,·,2,·
CCOC(=O)C1=CC[C@H]2c3c(c4ccccc4n3C)C[C@H]1N2C,2,·,?,·,3,29µM*
COc1ccc(/C=C2/SC(=S)N(CCCC(=O)Nc3ccccc3C(=O)O)C2=O)cc1,20,3.5µM*,-3%,1.4µM*,-5,2%
COC(=O)c1sccc1NC(=S)N1CCCCC1,-9,-5%,-12%,7%,-7,5%
SMILES,IL-1B inflam inh,VP16 counter,TDP1 cell noCPT,RORgamma inh,LDHA block,DT40 TDP1 CPT
O=c1c(-c2cccc(F)c2)nc2cncnc2n1Cc1ccccc1,·,8%,16µM*,12%,·,?
Cc1cc(C)cc(NC(=O)C(Sc2ccc(S(=O)(=O)N3CCOCC3)cn2)c2ccccc2)c1 (stereo not drawn),·,·,·,·,-1,·
COc1ccc2c(c1)CCc1sc(NC(=O)c3ccc(Cl)cc3)nc1-2,·,·,21µM*,·,18,18µM*
Cc1ccc(C)c(NC(=O)NC2CCCCCCC2)c1,7,-16%,4%,-32%,-2,21%
CCCCn1c(=O)n(CC(O)COc2cc(C)ccc2C)c(=O)c2c1ncn2C1CCCC1 (stereo not drawn),·,·,·,·,12,·
CN(C)c1ccc(C(=O)Nc2nc3c(s2)CCCC3)cc1,-29,11µM*,?,5.6µM*,2,?
COc1ccc(/C=C/C(=O)c2cc(C)ccc2OC(=O)c2cccs2)cc1OC,·,·,·,·,-5,·
CCN1CCCC1CNC(=O)CC(C)C (stereo not drawn),·,·,·,·,2,·
O=c1c2ccc([N+](=O)[O-])cc2ncn1CCOc1ccc(Cl)cc1,-6,-2%,15µM*,-11%,0,18µM*
CC(=O)N1c2ccc(S(=O)(=O)N3CCC(C(=O)Nc4cccc(C)c4C)CC3)cc2CC1C (stereo not drawn),-1,-8%,-18%,?,-1,?
O=C(NCc1cccnc1OCC(F)(F)F)c1ccc(Cl)o1,·,·,·,·,12,·
Cc1ncoc1C(=O)N1CCCC(CCC(=O)NCc2ccccc2F)C1 (stereo not drawn),12,-4%,21µM*,3%,0,?
CO/N=C/c1c(-c2ccc(Cl)cc2)nc2cc(C)ccn12,-52*,6%,?,8.9µM*,-9,?
Clc1ccc(Sc2ccnc3cc(Cl)ccc23)cc1,·,·,·,·,-1,·
CCOC(=O)c1oc2cc(O)c(CC)cc2c(=O)c1-c1nc2ccccc2s1,·,·,·,·,3,·
COc1cc(C(CCN2CCCC2)c2c(OC)cc(OC)c3c(C)cc(=O)oc23)cc(OC)c1OC (stereo not drawn),7,1%,23µM*,-26%,0,13µM*
Cc1c(/C=N/NC(=O)c2ccc3c(c2)OCO3)cnn1C,0,0%,5%,-20%,-4,-5%
O=C(O)C(Cc1ccccc1)NC(=O)C12CC3CC(CC(C3)C1)C2 (stereo not drawn),·,·,·,·,2,·
Cc1cc(=O)n2c3ccccc3n(CC(O)CN3CCN(Cc4ccccc4)CC3)c2c1C#N (stereo not drawn),-18,-6%,12µM*,-15%,1,12µM*
COCCN(Cc1cc(OC)c(OC)c(OC)c1)Cc1cc(=O)n2ccc(C)cc2n1,·,·,·,·,11,·
CCC(=O)N1CCc2cc(S(=O)(=O)NCCC(=O)Nc3ccc(N(CC)CC)cc3C)ccc21,·,·,23µM*,·,2,?
